Reference: PubChem BioAssay (NCATS)
Records with an inconclusive call do not appear. The source made the active and inactive calls. The call rests on the fitted dose curve; in most records, active means well fitted curve in the direction sought with a large enough effect; inconclusive means small, poorly fitted or top-dose-only effect, or another doubt; inactive means no such curve, though single readings can be large; an effect the other way counts as inactive or inconclusive.

How the values were obtained:
[1] = biological target: Cellular tumor antigen p53 (Homo sapiens) (UniProt P04637); test: Primary qHTS for small molecule compounds that upregulate eGFP-tagged delta133p53alpha (in N-terminal) cells. (AID 2060322); conditions: NCI-H358 eGFP-delta133p53alpha fluorescence, 24 h; activation: hits give high values;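 further: 0% = DMSO vehicle and 100% = reference activator; nearly all actives have a fitted effect of over 75% in size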
Cellular tumor antigen p53 (Homo sapiens), sequence (P04637 whole entry, looked up): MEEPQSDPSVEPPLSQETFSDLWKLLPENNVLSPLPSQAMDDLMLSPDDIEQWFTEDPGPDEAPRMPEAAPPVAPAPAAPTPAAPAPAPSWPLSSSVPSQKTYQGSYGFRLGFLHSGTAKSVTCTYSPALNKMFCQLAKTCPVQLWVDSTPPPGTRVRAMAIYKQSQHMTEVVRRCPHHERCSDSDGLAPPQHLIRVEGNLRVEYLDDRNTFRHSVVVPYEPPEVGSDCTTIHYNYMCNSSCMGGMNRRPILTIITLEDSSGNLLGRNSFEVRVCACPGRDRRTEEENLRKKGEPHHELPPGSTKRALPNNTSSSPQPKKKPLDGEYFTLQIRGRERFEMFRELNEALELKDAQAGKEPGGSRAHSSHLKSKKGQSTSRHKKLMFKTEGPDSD
Method in brief: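 NCI-H358 cells pre-induced 24 h with 10 ng/ml doxycycline to express N-terminal eGFP-delta133p53alpha, then dosed 24 h at 37C without doxycycline; fixed, Hoechst-stained, GFP intensity by laser scanning cytometry, normalized to DMSO (0%) and 57.5 uM 5-azacytidine (100%).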

[2] = biological target: Aldehyde dehydrogenase, mitochondrial (Homo sapiens) (UniProt P05091); test: qHTS for Inhibitors of the Aldehyde Dehydrogenase Family (ALDH2) Primary screen (AID 2061308); conditions: ALDH2 enzyme inhibition qHTS, 1536-well; series mostly up to 56 µM;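 further: plate controls were vehicle for no effect and reference inhibitor for full effect; nearly all actives have a fitted effect of over 55% in size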
[3] = biological target: Retinaldehyde dehydrogenase 3 (Homo sapiens) (UniProt P47895); test: qHTS for Inhibitors of the Aldehyde Dehydrogenase Family (ALDH1A3) Primary screen (AID 2061315); conditions: ALDH inhibition qHTS; series mostly up to 56 µM;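 further: plate controls were DMSO vehicle for no effect and reference inhibitor for full effect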

CC1(C)CC[C@]2(C(=O)O)CC[C@]3(C)C(=CCC4[C@@]5(C)C(=O)C[C@H](O)[C@@](C)(CO)C5CC[C@]43C)[C@@H]2C1 (some centres undefined)
inactive: activation [1] -11.5% | Potency [2] | Potency [3]

CC1(C)C2CC[C@]3(C)C(C(=O)C=C4[C@H]5C[C@@](C)(C(=O)O)CC[C@]5(C)CC[C@]43C)[C@@]2(C)CC[C@@H]1O (some centres undefined)
inactive: activation [1] 6.87% | Potency [2] | Potency [3]

O[C@@](Cc1ncc(CC2(C(F)(F)F)CC2)[nH]1)(c1ccc(-n2cccn2)cc1)C(F)(F)F
inactive: activation [1] -3% | Potency [2] | Potency [3]

CCOC(=O)Cn1cccc1-c1nc(-c2ccc(OC)cc2)c(-c2ccc(OC)cc2)s1
inactive: activation [1] 27.6% | Potency [2] | Potency [3]

CC(C)CC(=O)OC1OC=C(CO[C@@H]2O[C@H](CO)[C@@H](O)[C@H](O)[C@H]2O)C2CC(O)C(O)(CO)C12 (some centres undefined)
inactive: activation [1] 15.2% | Potency [2] | Potency [3]

COc1ccc(C2Oc3c(OC)cc(CCCO)cc3C2COC2OC(CO)C(O)C(O)C2O)cc1OC (centres undefined)
inactive: activation [1] -3.82% | Potency [2] | Potency [3]

Fc1ccc(-c2c3cccc(C(F)(F)F)c3nn2Cc2ccc(F)cc2Cl)cc1
inactive: activation [1] -8.11% | Potency [2] | Potency [3]

CC(=O)O[C@H]1[C@H](O[C@H]2CC[C@]34C[C@]35CC[C@]3(C)[C@@H]([C@@]6(C)CC[C@@H](C(C)(C)O)O6)[C@@H](O)C[C@@]3(C)[C@@H]5C[C@H](O[C@@H]3O[C@H](CO)[C@@H](O)[C@H](O)[C@H]3O)[C@H]4C2(C)C)OC[C@@H](OC(C)=O)[C@@H]1O
inactive: activation [1] -7.67% | Potency [2] | Potency [3]
